TRHR enhancer-1: qHTS for Small Molecule Agonists and Allosteric Enhancers of Human TRH Receptor: Primary Screen for Enhancers; 360,000 compounds, 0.66% hits; TRHR cells, fluo-8 calcium fluorescence, EC20 TRH enhancement; enhancement, % at 2 µM; in the data active = enhancement above about 30%; note: 0% is about no effect
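Enhancer read-out: after compound pinning and an initial kinetic agonist-mode read, an EC20 of TRH (10 nM final) was injected and fluo-8 calcium signal (Ex 480/Em 530) followed at 1 s/cycle for 100 cycles in TRHR-expressing cells.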
D1 PAM: Potentiators of Human D1 Dopamine Receptor: qHTS; D(1A) dopamine receptor (Homo sapiens), P21728; HEK293 TREx D1 cells, calcium flux, dopamine EC20 potentiation; potentiation, % at 10 µM; 360,000 compounds, 0.036% hits; in the data active = potentiation above about 30%; note: 0% is about no effect
Target sequence (P21728 whole entry, looked up): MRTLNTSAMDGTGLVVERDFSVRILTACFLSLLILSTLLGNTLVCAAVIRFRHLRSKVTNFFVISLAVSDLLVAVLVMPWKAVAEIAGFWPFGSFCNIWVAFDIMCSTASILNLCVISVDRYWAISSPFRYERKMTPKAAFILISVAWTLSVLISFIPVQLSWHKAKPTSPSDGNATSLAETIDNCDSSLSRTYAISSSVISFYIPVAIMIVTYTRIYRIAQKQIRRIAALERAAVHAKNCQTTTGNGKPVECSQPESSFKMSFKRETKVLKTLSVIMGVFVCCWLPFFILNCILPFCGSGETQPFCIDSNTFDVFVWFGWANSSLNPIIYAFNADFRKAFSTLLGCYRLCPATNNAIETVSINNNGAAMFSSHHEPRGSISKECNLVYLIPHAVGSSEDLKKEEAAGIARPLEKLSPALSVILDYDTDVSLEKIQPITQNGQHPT
D1 agonist: Allosteric Agonists of the Human D1 Dopamine Receptor: qHTS | D(1A) dopamine receptor (Homo sapiens), P21728 | HEK293 T-REx D1 cells, calcium flux, agonist mode | activation, % at 2 µM | 360,000 compounds, 1% hits | AID 504660, 2011; note: 0% is about no effect
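Inducible HEK293 T-REx D1 cells, force-coupled to calcium signalling, were plated at 4000 cells/well with tetracycline and held overnight at 30 C. After no-wash calcium dye loading, compound-evoked calcium rise over 180 s flagged agonists.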
D1 antag: Antagonist of Human D 1 Dopamine Receptor: qHTS. HEK293 TREx D1 cells, calcium flux, dopamine EC80; hits give low values. 360,000 compounds, 3.2% hits. D(1A) dopamine receptor (Homo sapiens), P21728. activity change, negative = inhibition, % at 10 µM. AID 504652, 2011; in the data active = activity change below about -30%; note: % is set by controls: 0 for no effect and ±100 for the full control effect
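Cells carrying a force-coupled, tetracycline-inducible human D1 receptor report calcium flux. Each well gets a 10 s baseline, compound with 180 s monitoring, then an EC80 dopamine stimulus with a second 180 s kinetic read.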
TRHR agonist-1: qHTS for Small Molecule Agonists and Allosteric Enhancers of Human TRH Receptor: Primary Screen for Agonists | Thyrotropin-releasing hormone receptor (Homo sapiens), P34981 | TRHR cells, calcium flux fluo-8, FDSS agonist mode | activation, % at 2 µM | 360,000 compounds, 0.18% hits | AID 493084, 2011; note: 0% is about no effect
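Fluo-8-loaded TRHR cells; 10 s baseline, compound added, kinetic Ca2+ fluorescence read 1/s, agonist mode.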
TRHR enhancer-2: qHTS for Small Molecule Agonists and Allosteric Enhancers of Human TRH Receptor: Confirmation Screen for Enhancers. shares compounds with TRHR enhancer-1. TRH receptor cell assay, enhancer confirmation qHTS. activity change, negative = inhibition, % at 46.1 µM. 970 tested, under 10 active; active = well fitted curve in the direction sought with a large enough effect; inconclusive = small, poorly fitted or top-dose-only effect, or another doubt; inactive = no such curve, though single readings can be large; an effect the other way counts as inactive or inconclusive;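 note: compound effect scored on response to added TRH at EC20 of 10 nM; 0% is about no effect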
TRHR agonist-2: qHTS for Small Molecule Agonists and Allosteric Enhancers of Human TRH Receptor: Confirmation Screen for Agonists; shares compounds with TRHR enhancer-1; TRHR-expressing cells, agonist activation read-out; Potency, µM (highest dose often 46.1 µM), inactives show at the top dose activation, usual class: activators; 970 compounds, 8% hits; active = well fitted curve in the direction sought with a large enough effect; inconclusive = small, poorly fitted or top-dose-only effect, or another doubt; inactive = no such curve, though single readings can be large; an effect the other way counts as inactive or inconclusive; note: potency is the fitted concentration of half-maximal effect; 0% is about no effect; nearly all actives have a fitted effect of over 75% in size
Numbers without * were called inactive; ? = inconclusive; / = no result shown. In the library only some 4.7% were active in any assay of this set; here they are far more common. Cut-off read from the data, not from the text of the source, unless noted: active = activation above about 30%; inactive = the rest.

SMILES	TRHR enhancer-1	D1 PAM	D1 agonist	D1 antag	TRHR agonist-1	TRHR enhancer-2	TRHR agonist-2
CCCCCN1CC(=O)N2Cc3[nH]c4ccccc4c3C[C@H]2C1=O	1	-2	5	-5	0	/	/
CCN(CC)C(=O)C1c2ccccc2Oc2ccccc21	46*	3	32*	-1	3	-8	1%
COCCOc1cc2ncnc(N3CCC(C(=O)O)CC3)c2cc1OCCOC	43*	6	2	3	-2	3	-1%
COc1ccccc1NS(=O)(=O)c1cccc(C(=O)N/N=C/c2c(C)nn(-c3ccccc3)c2N2CCCC2)c1	1	-1	3	14	27	5	-1%
O=Cc1ccc(OCc2ccc3c(c2)OCO3)cc1	-1	8	4	-15	26	-5	2%
CC1CCCN(S(=O)(=O)c2cnc[nH]2)C1 (stereo not drawn)	9	2	2	6	0	/	/
O=C(O)CCN1C(=O)/C(=C/c2ccc(-c3nc4ccccc4s3)o2)SC1=S	7	5	28	98	1	/	/
Cc1cccc(NC(=O)CSc2nc3ccccc3nc2N2CCC(C)CC2)c1	6	-6	1	-8	0	/	/
COc1cccc(NC(=O)c2cc3ccccc3o/c2=N\O)c1	49*	2	0	-1	0	6	-1%
CSc1ccc(CCNC(=O)CCCn2c(=O)c3cccn3c3ccccc32)cc1	-1	-5	6	-1	0	/	/
CN1CCN(C(=S)NC(=O)c2cccc([N+](=O)[O-])c2)CC1	50*	1	-1	2	0	-3	-1%
O=C(CCCCl)Oc1ccc2cc(-c3ccc4ccccc4n3)c(=O)oc2c1	2	-3	51*	-4	32*	9	?
CN(C)/C=C/c1onc(-c2c(Cl)cccc2Cl)c1C#N	44*	-4	4	16	0	4	?
COc1ccc(CN2CC(C(=O)NCCc3ccc(C)cc3)CC2=O)cc1 (stereo not drawn)	-1	-2	0	-47*	0	/	/
CC(=O)N1CCN(c2ccc(NC(=O)C(C)Oc3ccc(Cl)cc3Cl)cc2)CC1 (stereo not drawn)	11	0	-1	1	0	/	/
CN(C)CCNc1nc2c(c(=O)[nH]c(=O)n2C)n1CCOc1ccccc1	2	-1	3	-5	0	/	/
CCCC1(C(=O)OCC)NC(c2ccc(O)cc2)C2C(=O)N(c3ccc4c(c3)OCCO4)C(=O)C21 (stereo not drawn)	0	-1	4	-3	1	/	/
O=C(Nc1cccc(Cl)c1N1CCOCC1)c1ccc([N+](=O)[O-])o1	48*	-5	-1	5	0	8	4%
COc1ccc(NC(=O)COC(=O)c2ccc(N3CCCC3=O)cc2)cc1OC	43*	-8	3	12	0	4	-1%
CNC(=O)CSc1nnc(-c2ccco2)n1-c1ccc(C)cc1	14	-2	1	-5	0	/	/
CCN(CC)c1ccc(/C=C(\C#N)C(N)=O)cc1	3	-2	14	8	5	/	/
O=C(NCc1cccc(CNC(=O)C(=O)NCC2CCCO2)c1)C(=O)NCC1CCCO1 (stereo not drawn)	42*	-4	1	-5	1	1	-1%
CC(=O)Cn1ncc(N2CCCCC2)c(Cl)c1=O	7	11	2	3	0	/	/
COc1ccc(CCNC(=O)CN2CCOc3ccccc32)cc1OC	58*	0	-4	-18	0	1	0%
CCN(CC)C(=O)C1CCN(c2ncnc3c2cnn3-c2ccc(C)cc2C)CC1	44*	-4	1	-9	-1	-7	2%
SMILES	TRHR enhancer-1	D1 PAM	D1 agonist	D1 antag	TRHR agonist-1	TRHR enhancer-2	TRHR agonist-2
CCC(C)NC(=O)c1cc2c(=O)n(CC)c3ccccc3c2s1 (stereo not drawn)	58*	-9	2	4	-1	-5	2%
COc1ccc(CCNC(=O)CSc2nc(N)c(C#N)c(-c3cccs3)c2C#N)cc1OC	26	-5	1	0	141*	0	0%
O=c1oc2c(CN3CCN(CCO)CC3)c(O)ccc2cc1-c1ccccn1	-3	-4	1	9	33*	3	?
COc1ccc(C(=O)NCC(c2ccc(N(C)C)cc2)N2CCc3ccccc32)cc1 (stereo not drawn)	3	-1	1	-12	-1	/	/
Cn1ncc(Cl)c1C(=O)N1CCN(c2ncccn2)CC1	1	-2	1	7	0	/	/
Nc1nonc1C(=O)OCC(=O)N1CCOCC1	3	2	4	-18	0	/	/
CCOC(=O)c1c(C)[nH]c(C(=O)CN2C(=O)NC3(CCCC3)C2=O)c1C	2	0	2	29	0	/	/
CC1CCN(C(=O)CN(c2ccc3c(c2)OCCO3)S(=O)(=O)c2ccccc2)CC1	5	-3	7	26	-2	/	/
Cc1cc(NC(=O)CCN2C(=O)c3ccccc3C2=O)no1	56*	-3	2	1	-1	0	-1%
O=C(O)CCN1c2ccccc2Sc2ccccc21	-8	1	3	13	-1	/	/
CC(=O)c1ccc(NC(=O)COCc2cc(-c3ccc(F)cc3)on2)cc1	-2	-1	8	-22	0	/	/
Cc1ccc(C(=O)n2c(-c3ccccc3)cnc2SCC(=O)Nc2ccc(C)cc2C)cc1	6	-4	5	2	-1	/	/
COc1ccccc1N(CC(=O)NCc1cccnc1)S(C)(=O)=O	48*	-1	1	20	0	8	1%
COc1ccc(C(C[N+](=O)[O-])c2c(-c3ccccc3)cc3ccccn23)cc1 (stereo not drawn)	54*	-1	7	5	0	-1	4%
CCCC(=O)NC(C)c1nc2ccccc2n1CC (stereo not drawn)	45*	-8	2	0	0	-6	0%
O=C(NN1C(=O)/C(=C/c2ccc(O)c(O)c2)SC1=S)c1ccccc1	10	1	26	12	29	?	?
CCOc1ccccc1CNC(=O)c1ccc2c(c1)N(Cc1ccc(C)cc1)CCS2	-7	-1	0	-4	0	/	/

Assay outcomes as filed in PubChem.
